# Laboratory results as given in PubChem BioAssay (NCI).
# About 83,000 compounds went through this panel and 20% of them were active in at least one assay; those are over-represented in the sample as a whole.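 Cells were grown in 96-well plates and exposed to the test compound at a single concentration for 48 hours; results are reported as percent growth, with values below 10 considered active.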 Activity calls are given as the source filed them.
# Tested on: MDA-MB-468 breast
# Test: NCI-60 one-dose screen, 48 h (100 = growth as untreated, 0 = no growth, -100 = all killed)
# Details: 10 µM unless noted
row,SMILES,growth
1,CC(=O)OC[C@H]1OC(Sc2sc(C(=O)c3ccc(Br)cc3)c(N)c2-c2nc3ccccc3s2)[C@H](OC(C)=O)[C@@H](OC(C)=O)[C@@H]1OC(C)=O (stereo partly drawn),71.5% (inactive)
2,N#CC1=C(/N=C/c2ccccc2)Oc2c(ccc3ccccc23)C1c1ccccc1 (stereo not drawn),6.43% (active)
3,O=C(c1ccc(O)cc1)[C@@H]1CN[C@@]2(C(=O)Nc3ccccc32)[C@H]1c1ccc(F)cc1,97.5% (inactive)
